Bioassay records (PubChem BioAssay)
An excerpt weighted towards active compounds, which were near 19% of everything screened.
IL1B secr inh – inhibitors of inflammasome signaling (IL-1 beta secretion); THP-1 LPS/ATP IL-1B secretion, AlphaLISA, 16 h; hits give low values; activity change, % at 57.5 µM; 4.7% of 360,000 active; in the data active means activity change below about -50%; inconclusive means mostly about -30% to -49%
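THP-1 cells pretreated 1 hr with compounds (up to 57.5 uM final), then stimulated with LPS (250 ng/mL final) plus ATP (1.25 mM final); secreted IL-1B measured by AlphaLISA after 16 hr, decreased signal indicating inhibition.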
TDP1 cell noCPT – qHTS for Inhibitors of human tyrosyl-DNA phosphodiesterase 1 (TDP1): qHTS in cells in absence of CPT. DT40 Tdp1-/- hTDP1 cells, no CPT, ATP luminescence, 48 h. AID 686978, 2013. 15% of 420,000 active. Potency, µM (titrated, usually from 46.2 µM), for inactives: at the highest dose activity change, negative = growth inhibition, most hits filed as inhibitors; further: potency means the concentration at half of the fitted maximal effect; nearly all actives have a fitted effect of over 55% in size
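Chicken DT40 Tdp1-/- cells stably complemented with human TDP1 were seeded at 400 cells/well with DMSO in place of 20 nM camptothecin. After compound pinning, cells grew at least 48 hr at 37 °C; viability read by CellTiter-Glo luminescence.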
ELG1 repair inh – ELG1-dependent DNA repair inhibition | HEK293T ELG1-luciferase reporter, luminescence, 16 h; DNA damage induced by 5-fluorouridine | Potency, µM (highest dose often 46.1 µM), inactives show top-dose activity change, negative = inhibition, most hits filed as inhibitors | 2.3% of 330,000 active; further: potency means the concentration at half of the fitted maximal effect; nearly all actives have a fitted effect of over 55% in size
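Overnight (16 hr) co-exposure of 2,000 cells/well to 5-fluorouridine and compound at 37 °C preceded detection. Luciferase was quantified via ONE-Glo luminescence; loss of signal denotes inhibition.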
DT40 TDP1 CPT – growth inhibition of DT40 Tdp1-/-;hTDP1 cells with camptothecin (screen for TDP1 inhibitors) | chicken DT40 Tdp1-/-;hTDP1 cells + 20 nM CPT, ATP luminescence, 48 h | Potency, µM (titrated, usually from 46.2 µM), for inactives: top-dose activity change, negative = growth inhibition, hits mostly inhibitors | 12% of 420,000 active; further: potency means the concentration at half of the fitted maximal effect; nearly all actives have a fitted effect of over 55% in size
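Chicken DT40 Tdp1-/- cells complemented with human TDP1, 400 cells/well, exposed to compounds plus 20 nM camptothecin for at least 48 h at 37 C; viability read as ATP content by CellTiter-Glo luminescence.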
HT1080 IDH1KD tx – toxicity to HT-1080 IDH1 knockdown cells (counter line); HT-1080 IDH1 knockdown viability, ATP luminescence, 48 h; Potency, µM (doses to about 46.1 µM), for the others: at the top dose activity, negative = toxicity, most hits filed as cytotoxic; 2% of 360,000 active; AID 686971;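 further: potency means the concentration at half of the fitted maximal effect; 0% = DMSO wells and -100% = cell-free medium wells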
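% activity derives from luminescence (CellTiter-Glo), normalised to DMSO and no-cell wells. HT-1080-IDH1KD cells, 750/well, had 48 h compound exposure at 37 °C.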
HT1080-NT tox – kills 2HG-producing HT-1080-NT fibrosarcoma cells | HT-1080-NT fibrosarcoma viability, CellTiter-Glo ATP luminescence, 48 h | Potency, µM (top dose mostly 46.1 µM), for the others: top-dose activity, negative = less viability, hits mostly cytotoxic | 1.6% of 360,000 active | AID 686970;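 further: NT is the 2HG producing partner of a matched IDH1 knockdown line; potency means the concentration at half of the fitted maximal effect; 0% = DMSO-treated cells and -100% = media-only wells without cells; nearly all actives have a fitted effect of over 55% in size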
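Read-out is CellTiter-Glo luminescence after 10 minutes at room temperature, following 48 hours' compound treatment of HT-1080-NT cells (750 cells/well, RPMI, 5% FBS, 37 degrees C).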
Starred values were filed as active, the others as inactive; ? = inconclusive; nt = no result shown. Unless noted, the call rests on the fitted dose curve; in most records, active means well fitted curve in the direction sought with a large enough effect; inconclusive means small, poorly fitted or top-dose-only effect, or another doubt; inactive means no such curve, though single readings can be large; an effect the other way counts as inactive or inconclusive. Unless noted, on the % scale 0 is the no-effect control and ±100 the full control effect.

SMILES | IL1B secr inh | TDP1 cell noCPT | ELG1 repair inh | DT40 TDP1 CPT | HT1080 IDH1KD tx | HT1080-NT tox
O=C(CN1CCOCC1)N1CCN(c2nnc(-c3ccccc3)c3ccccc23)CC1 | -14.4 | -20.0% | -4.3% | ? | 9.7% | 6.6%
O=C(CSc1ccc2nnc(CCNC(=O)c3ccccc3)n2n1)NC1CCCC1 | 1.1 | -7.8% | -19.4% | -2.7% | 1.7% | -2.7%
CCC(C)Sc1cccc(-c2nc3cc(C)ccn3c2NCc2ccccc2)c1 (stereo unspecified) | -72.5* | ? | ? | 23.1µM* | 26.4µM* | 20.9µM*
CC(C)CCNC1c2ccccc2C(=O)N1Cc1ccccc1 (stereo unspecified) | 2.0 | 23.1µM* | -3.6% | -24.1% | 1.0% | 5.1%
O=c1c2ccccc2oc2cc(C#Cc3ccccn3)ccc12 | -4.5 | -0.7% | nt | -1.6% | 14.8% | 22.6%
CCN(C[C@H]1N[C@@](CC)(C(=O)OC)[C@H]2C(=O)N(Cc3ccccc3)C(=O)[C@@H]12)S(=O)(=O)c1ccc(OC(F)(F)F)cc1 | -8.2 | 16.4µM* | -15.9% | ? | 0.6% | 9.0%
CC(C)CC1NC(=O)N(CC(=O)Nc2cc(S(=O)(=O)N3CCOCC3)ccc2Cl)C1=O (stereo unspecified) | 0.0 | 14.5% | 0.0% | -7.3% | 1.9% | -2.1%
CC1NC(=O)COC1c1ccccc1 (stereo unspecified) | -17.6 | 0.8% | nt | 21.0% | -2.1% | 1.7%
COc1ccc(/C=N/NC(=O)c2cccnc2)cc1COc1ccc([N+](=O)[O-])cc1 | nt | 2.59µM* | -7.0% | 2.59µM* | 6.51µM* | ?
CN1C(=O)N(CC(=O)Nc2ccc3c(c2)OCO3)C(=O)C12CCCCC2 | -16.8 | -8.7% | nt | -0.2% | -1.8% | 0.1%
CCOc1ccc(-c2nc(C#N)c(NCc3ccco3)o2)cc1 | ? | ? | -16.7% | 20.6µM* | 21.0% | -3.7%
Cc1ncc(CO)c(/C=N/NC(=O)c2ccccc2Br)c1O | 143.8 | ? | ? | ? | ? | -17.5%
NS(=O)(=O)c1ccc(S(=O)(=O)N2CCCC(c3ccccc3)C2)cc1 (stereo unspecified) | 3.0 | 23.1µM* | nt | ? | -16.0% | -18.1%
COc1cccc(CNC(=O)CCc2c(C)nc3c4c(C)cc(C)nc4nn3c2C)c1 | nt | 23.1µM* | nt | ? | nt | nt
Cc1ccc(C(=O)COC(=O)c2cc(-c3ccccc3)nc3ccccc23)cc1C | nt | 19.6% | nt | 24.5% | nt | nt
CCN(C(=O)c1cc2c(=O)[nH]c3ccc(C)cc3c2s1)c1cccc(C)c1 | 11.7 | 18.4µM* | -6.5% | ? | 10.3% | 14.0%
CC(=O)c1c(C)cc(C)c(CSc2nnc(-c3ccco3)o2)c1C | -0.1 | 22.4µM* | ? | 12.6µM* | -26.6% | -14.2%
Cc1ccc(S(=O)(=O)c2nc(-c3ccccc3)oc2N2CCCC2)cc1 | 25.0 | 16.1% | ? | -18.4% | 6.9% | 6.8%
COc1ccc(C(=O)NC(=S)Nc2ccc(N3CCOCC3)c(Cl)c2)cc1[N+](=O)[O-] | 6.6 | 20.6µM* | 13µM* | 13µM* | 0.3% | -1.3%
